Screening results (PubChem BioAssay)
Only a selection was taken, and hits are over-represented in it overall.
Pf apPOL inh: Pf-apPOL inhibitors, biochemical, fluorescence; inhibition, % at 10 µM; Plasmodium falciparum apicoplast DNA polymerase (apPOL); AID 1794808, 2022; actives 0.25% (n = 210,000); Recombinant Pf-apPOL, molecular beacon fluorescence, 1.5 h
mHTT CaM bind: mutant huntingtin-calmodulin interaction inhibitors – biochemical, AlphaScreen, primary screen; AlphaScreen His-mHTT/GST-CaM binding, luminescence; inhibition, % at 15 µM; actives 3.6% (n = 190,000)
Each line names hits and unclear results; the compound was inactive in the other large screens. Rule as the data show it: active = inhibition above about 50%; inactive = the rest.

COc1ccc(CSc2nc3ccccc3s2)cc1OC	none
O=C(Oc1ccc2c(c1)OC(=Cc1ccco1)C2=O)c1ccccc1	none
COc1ccc(C(=O)Nc2nnc(C3CC(=O)N(c4ccc(Cl)cc4)C3)o2)cc1OC (centres undefined)	mHTT CaM bind 76
CCC(C)NC(=O)N1CCc2c(c(-c3nc(Cc4ccccc4)no3)nn2C)C1 (centres undefined)	none
O=C(Nc1ccc(S(=O)(=O)Nc2cccc(Cl)c2Cl)cc1)c1ccc([N+](=O)[O-])cc1	mHTT CaM bind 61.9
O=C(CN(C1CCCCC1)S(=O)(=O)c1ccccc1)N1CCCCCC1	none
Cc1cc(C)cc(N2CC(C(=O)NCCc3ccccc3)CC2=O)c1 (centres undefined)	none
O=C1C[C@H]2C=CCc3cccc(c32)CN1Cc1ccc(Br)cc1	none
C=C(C)COc1ccc2c(=O)c(-c3ccccc3OC)c(C)oc2c1	none
O=C(NCc1ccc(F)cc1)c1ccc(N2CCN(c3ccccn3)CC2)c([N+](=O)[O-])c1	mHTT CaM bind 59.0
NNc1nc(Nc2ccccc2)nc(N2CCCC2)n1	mHTT CaM bind 81
COc1ccc(NC2(c3ccc(Cl)cc3)C(=O)c3ccccc3C2=O)cc1	mHTT CaM bind 100
O=C(NC1CC1)c1ccc(OCC2CCN(C(=O)c3ccc(F)cc3F)CC2)cc1	none
N=c1nc2n(c3ccccc13)CC(O)=C2c1ccccc1	none (no result: Pf apPOL inh)
COc1ccc(OC)c(C2CC(c3ccc(Br)cc3)Nc3ncnn32)c1 (centres undefined)	mHTT CaM bind 61.0
COC(=O)c1sc(-c2ccc(C(C)(C)C)cc2)cc1NS(=O)(=O)c1cc(C)c(Cl)cc1C	none (no result: mHTT CaM bind)
CCOc1ccc(C(=O)N2CC(=O)Nc3ccc(C)cc3C2c2ccc(F)cc2)cc1OCC (centres undefined)	mHTT CaM bind 65
CCOCCCNC(=O)CCN1N=C(c2ccc(C)cc2)CCC1=O	none
CC1(C)CCC(C)(C)c2cc3c(cc21)C(C)(C)CCC3(C)C	none (no result: mHTT CaM bind)
CCc1ccc(CNC(=O)C2c3cc(OC)c(OC)cc3C(=O)N3CCc4ccccc4C23)cc1 (centres undefined)	none
COc1ccccc1-c1nc(C2CCN(C(=O)c3ccc(F)c(Cl)c3)CC2)no1	mHTT CaM bind 92
CSc1nc(N)nc(SCc2ccc(Cl)c(Cl)c2)c1C#N	mHTT CaM bind 74
Cc1ccc(OCC(=O)Nc2ccc(N3CCCC3)cc2)cc1C	mHTT CaM bind 99
CC1=C(C#N)C(=O)N(CC(C)O)C(=O)/C1=C\c1ccc(-c2ccc(Cl)cc2)o1 (centres undefined)	none
Cc1ccc(C(=O)NCCc2ccc(F)cc2)cc1[N+](=O)[O-]	none
COc1ccccc1OCC(=O)NCc1ccccn1	none
CCc1ccc(C2N(c3cc(Cl)ccc3OC)C(=O)C3CCCN32)cc1 (centres undefined)	none
COCCN=C1Nc2ccccc2NC12CCCN(S(=O)(=O)c1cccs1)C2 (centres undefined)	none
COCCN=C1Nc2ccccc2NC12CCCN(C(=O)Cc1c(F)cccc1Cl)C2 (centres undefined)	none
O=C1N/C(=C\c2ccc(Br)s2)C(=O)N1Cc1ccccc1F	none
COc1ccc(CNC(=O)c2nnn(-c3ccc(C)c(C)c3)c2-c2ccncc2)cc1OC	none
Cc1cc(Cl)cc2c3c([nH]c12)CCC(NC(=O)CC1CC1)C3 (centres undefined)	mHTT CaM bind 90
Cc1occc1C(=O)Nc1ccccc1NC(=O)c1ccoc1C	none
CCN(C)c1ccc(/C=C2\C(=O)NN(c3ccc(Cl)c(Cl)c3)C2=O)cc1	none
COc1cccc(C=Nc2c(-c3ccccc3)c(C(F)(F)F)nn2C)c1OC	none (no result: mHTT CaM bind)
CCCNC(=O)N1CC(C(=O)N2CCCCC2)C2(CCOCC2)C1 (centres undefined)	none
Cn1nc(C(=O)NCc2ccc(Cl)cc2)c2c1CCN(C(=O)C1CC1)C2	mHTT CaM bind 83
CC(C)c1ccc(NC(=O)c2cn(C)c(=O)c3c2c2ccccc2n3C)cc1	none
CCN1c2cc(C)ccc2-n2cccc2C12CCN(C(=O)Nc1cccc(C)c1)CC2	mHTT CaM bind 66
CC1CCCCC1NC(=O)CNS(=O)(=O)c1ccc(Br)s1 (centres undefined)	none
Cc1cc2[nH]c(C(=O)Nc3c(F)cccc3F)c(CN3CCOCC3)c2s1	mHTT CaM bind 54
Cc1ccc(C(=O)N2CCC(CCNS(=O)(=O)c3ccccc3Cl)CC2)cc1	none
Cc1cc2c(cc(C(=O)N3CCN(C)CC3)n2Cc2cccc(F)c2)s1	mHTT CaM bind 56
Fc1ccc(C2Nc3ccc(F)cc3C3C=CCC32)cc1 (centres undefined)	mHTT CaM bind 94
O=C(NCc1ccccc1F)c1cc2n(n1)C(C(F)(F)F)CC(c1ccco1)N2 (centres undefined)	none
O=C(Cc1ccc([N+](=O)[O-])cc1)NCc1ccc2[nH]c3c(c2c1)CCCC3	none
Cc1cccc2nc(CSc3n[nH]c(N)n3)cc(=O)n12	Pf apPOL inh 52.5
COCc1nn(C)c2c1CN(S(=O)(=O)c1cccc(C#N)c1)CC2	none
COc1ccc(C2=NN(C(=O)CN3CCCCC3)C(c3ccccc3F)C2)cc1 (centres undefined)	mHTT CaM bind 69
O=C(Nc1cc(F)c(F)cc1Cl)N1CCN(Cc2ccccc2)CC1	none
CCOC(=O)C1CCN(S(=O)(=O)c2ccc3[nH]c4c(c3c2)CCCCC4)CC1	mHTT CaM bind 71
CC(=O)N1CCC(n2c(C)nc(C(=O)Nc3ccc(Oc4ccccc4)cc3)c2C)CC1	mHTT CaM bind 51.6
O=C1NC2CC(O)(N1)C1OCC2O1 (centres undefined)	none (no result: Pf apPOL inh)
CN(Cc1ccccc1)C(=O)CCCn1c(=O)[nH]c2ccsc2c1=O	none
CCOc1ccccc1C1C(C#N)=C(C)NC2=C1C(=O)CC(c1ccc(Cl)cc1)C2 (centres undefined)	mHTT CaM bind 52
Cc1ccccc1/C=C1\N=C(c2ccc(C)c([N+](=O)[O-])c2)OC1=O	mHTT CaM bind 55.0
Cc1cccc([C@H]2[C@@H]3C=CCC[C@@]3(C)C(=O)N2Cc2ccccc2)c1	none
COc1ccc(OC)c(NC(=O)N2CCc3cn(C)c4cccc(c34)C2)c1	mHTT CaM bind 62.0
COc1ccc(C(=O)N2CCc3c(c(-c4nc(-c5ccc(F)cc5)no4)nn3C)C2)c(C)c1	none
Cc1[nH]c2ccccc2c1C(Nc1ccccn1)c1ccc([N+](=O)[O-])cc1 (centres undefined)	mHTT CaM bind 97.1
COc1cc2c(cc1OC)C(COc1ccccc1OC)N(C(=O)c1ccco1)CC2 (centres undefined)	none
COc1ccc(C2Oc3ccccc3C3=C2C(c2cccs2)n2ncnc2N3)cc1OC (centres undefined)	mHTT CaM bind 56
O=S(=O)(Cc1ccc(Cl)cc1)c1nc2ccccc2nc1N1CCOCC1	none
Cc1n[nH]c(C)c1S(=O)(=O)NCc1ccc(F)cc1	none
CCc1ccccc1Nc1nnc(-c2cc3c(CO)cnc(C)c3oc2=O)s1	none
Cc1ccc([N+](=O)[O-])cc1N=Cc1cc2c(cc1[N+](=O)[O-])OCO2	none
COc1cc(Cl)c(C)cc1NC(=O)c1cc(S(=O)(=O)N2CCc3ccccc32)ccc1F	none
CCn1ccc(C(=O)N2CCCC3(C2)Nc2ccccc2NC3=NC(C)(C)C)n1 (centres undefined)	none
O=C(c1ccc2c(c1)OCO2)N1CCCn2nc(-c3ccncc3)cc2C1	none
CCOCCCNC(=O)C1CCN(c2nccn3nc(-c4ccc(F)cc4)cc23)CC1	none
COc1cccc(CC(=O)N2CCc3c(c(-c4nc(Cc5ccccc5)no4)nn3C)C2)c1	none
O=C1CC(c2ccccc2)Sc2ccccc2N1Cc1ccccc1 (centres undefined)	mHTT CaM bind 80.3
CS(=O)(=O)N1CCC(C(=O)NCC2CCN(C(=O)Nc3ccc(F)cc3)CC2)CC1	none
OCc1nc2ccccc2n1Cc1ccc(Cl)c(Cl)c1	mHTT CaM bind 72.7
